Test results published in PubChem BioAssay AID2018 (Sanford-Burnham Center for Chemical Genomics, 2009).
About 600 (50%) of roughly 1,200 compounds were called active. So high a share suggests a set chosen from earlier hits. This is one part of the list. Results with a measured potency or affinity are listed apart. Unmarked numbers belong to inactive results. Rule as the data show it: active = inhibition above about 42%; inactive = the rest.

The compounds below were run against SUMO-conjugating enzyme UBC9 (Homo sapiens) (UniProt P63279) (assay: SUMOylation inhibitor hit validation, confirmation, SUMOylation inhibitor project, biochemical, AlphaScreen (AID 2018)). Conditions: AlphaScreen in vitro SUMOylation assay; at 35 µM; stronger effect = higher value.
Chain of SUMO-conjugating enzyme UBC9 (Homo sapiens) (P63279 whole entry, looked up): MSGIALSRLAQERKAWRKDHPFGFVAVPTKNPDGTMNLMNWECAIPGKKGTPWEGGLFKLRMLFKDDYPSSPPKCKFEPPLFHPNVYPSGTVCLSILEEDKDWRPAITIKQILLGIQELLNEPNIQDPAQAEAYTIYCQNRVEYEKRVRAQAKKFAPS
Compound `Cc1cccc(N(C)C(=O)c2cc3c(=O)[nH]c4ccc(C)cc4c3s2)c1` has an inhibition of 37.8%. For `COCC(C)N1C(=O)Cc2c1nc(N)c1c(N)nc(N3CCN(c4ccccc4F)CC3)c(C#N)c21` (stereo not given), the inhibition was 37.8%. Work on `COc1ccc(Cn2c(C)c(C)c(C#N)c2NC(=O)Nc2ccc(F)cc2)cc1` yielded an inhibition of -26.7%. In the case of `CC1=NN(c2ccccc2)C(=O)/C1=C\c1cn(CCC#N)nc1-c1ccc(Cl)cc1`, the inhibition is reported as 60.8% (active). `Cc1nnc(Sc2cc(NCCO)c([N+](=O)[O-])c3nonc23)s1` showed an inhibition of 24.5%. In the case of `CCOC(=O)c1c(C)oc2c1C(=O)c1ccccc1C2=O`, the inhibition is reported as 47.8% (active). In the case of `COc1ccc2c(C)c(C(=O)NCC(C)O)oc2c1OC` (stereo not given), the inhibition is reported as 6.4%. `O=S(=O)(c1ccc2nc(-c3ccco3)c(-c3ccco3)nc2c1)N1CCOCC1` was tested, and the inhibition was 52% (active). `CN(NC(=O)c1ccc(Cl)cc1)c1ncc(C(F)(F)F)cc1Cl` gave an inhibition of 2.5%. Compound `Nc1ccc(O)cc1C(=O)OCC(=O)c1ccc(C2CCCCC2)cc1` has an inhibition of 29.2%. For `CCOc1cc(CNc2cccc3ccccc23)cc(Br)c1OCC(=O)NC(C)(C)C`, the inhibition was -1.9%. For `COc1ccc(NCc2ccc([N+](=O)[O-])s2)c(OC)c1`, the inhibition was 87% (active). Work on `O=C(/C=C/c1ccco1)NC(=S)NNC(=O)c1ccco1` yielded an inhibition of -483%. With `Cc1c(C(=O)O)cccc1-c1ccc(/C=C2\SC(=O)NC2=O)o1` the inhibition was 48.8% (active). Work on `Cc1cc(C)cc(NC(=S)Nc2cccc3ccccc23)c1` yielded an inhibition of 4%. `COc1ccc(CCNC(=O)c2ccc3nc(-c4ccco4)c(-c4ccco4)nc3c2)cc1OC` was tested, and the inhibition was 73.3% (active). `Cc1cnc(C(=O)OCC(=O)c2ccc(F)cc2)cn1` showed an inhibition of 1.5%. `CCN(CC(=O)c1c(N)n(C)c(=O)n(C)c1=O)c1cccc2ccccc12` was tested, and the inhibition was -12.9%. With `Cc1[nH][nH]c(=O)c1C(c1ccc(-c2ccccc2C(=O)O)o1)c1c(C)[nH][nH]c1=O` the inhibition was 66.6% (active). For `O=C(Cc1cc(=O)oc2cc(O)ccc12)NCC1CCC(C(=O)O)CC1` (stereo not given), the inhibition was 6%. For `S=C(Nc1cccc(Cl)c1)Nc1ccc2cn[nH]c2c1`, the inhibition was 7.2%. `CC(=O)Oc1ccc2cc(-c3nc4ccccc4n3C)c(=O)oc2c1` gave an inhibition of -26.3%. Compound `Cc1oc2c(c(C)cc3oc(=O)c(CC(=O)N[C@H](C(=O)O)C(C)C)c(C)c32)c1C` has an inhibition of 10.7%. With `Cn1c(C(=O)N2CCN(C(=O)c3ccco3)CC2)cc2c(=O)n3ccccc3nc21` the inhibition was -14.7%. `CCOc1ccccc1Oc1c(C)oc2c(CN3CCN(C)CC3)c(O)ccc2c1=O` gave an inhibition of -5.4%. In the case of `Cc1cccc(S(=O)(=O)C(C#N)c2nc3ccccc3nc2N2CC(C)OC(C)C2)c1` (stereo not given), the inhibition is reported as 3.9%. For `O=c1c2cc(N3CCOCC3)ccc2[nH]c(=S)n1CC1CCCO1` (stereo not given), the inhibition was -2.6%. `O=c1oc(-c2cccs2)nc2sc3c(c12)CCC3` gave an inhibition of -2.8%. In the case of `COc1ccc2c(c1)CC/C(=C\Nc1ccc3c(c1)OCO3)C2=O`, the inhibition is reported as 97.5% (active). Compound `O=C(O)/C=C/C(=O)Nc1ccc(O)cc1` has an inhibition of 15.1%. In the case of `CCOC(=O)N1CCN(C(=O)c2cccn3c(=O)c4cc(Br)ccc4nc23)CC1`, the inhibition is reported as 4.2%. For `CC(C)N1CCC2(CC1)C(C#N)=C(N)NC(S)=C2C#N`, the inhibition was 26%. `CCN(Cc1cc(=O)n2ccsc2n1)c1cccc2ccccc12` gave an inhibition of 25.6%. With `Cc1cccn2c(=O)c3cc(S(=O)(=O)c4ccccc4)c(=N)n(Cc4ccco4)c3nc12` the inhibition was 27.5%. With `Cc1ccc(C2Nc3cccc4cccc(c34)N2)s1` the inhibition was 71.9% (active). `CCCCCCCC1(C)NC(=O)N(CC(=O)Nc2cc(C)on2)C1=O` (stereo not given) gave an inhibition of 2.5%. With `Cc1cccn2c(=O)c3cc(C#N)c(=NC(=O)c4ccco4)n(Cc4ccco4)c3nc12` the inhibition was 25.4%. For `N#CCCN(Cc1cccnc1)C(=S)NC1CC2C=CC1C2` (stereo not given), the inhibition was -4.1%. With `COc1cccc(Cn2cccc(NC(=O)NC3CCCCC3)c2=O)c1` the inhibition was 25.8%. `Cc1ccc(-c2cc(-c3ccccc3O)nc(N/N=C/c3cccnc3)n2)cc1` was tested, and the inhibition was 23%. For `NC(=O)C1CCN(C2=C(NS(=O)(=O)c3ccc(Cl)cc3)C(=O)c3ccccc3C2=O)CC1`, the inhibition was 87.2% (active). For `Oc1cccc2c(NC(=S)Nc3ccc(OC(F)F)cc3)cccc12`, the inhibition was 27.3%. Compound `COc1ccc(NC(=S)Nc2cccc3ccccc23)cc1OC` has an inhibition of 10.7%. With `COc1cccc2c1C(=O)c1ccc3ccccc3c1C2=O` the inhibition was 75.8% (active). With `c1ccc2c3c(cc(N4CCOCC4)c2c1)OC1(N2CCOCC2)CCCCC1O3` (stereo not given) the inhibition was 92% (active). `O=C(O)COc1ccccc1C(Nc1cccnc1)c1cc(Cl)c2cccnc2c1O` (stereo not given) was tested, and the inhibition was 102% (active). With `Cc1ccc(S(=O)(=O)NNC(=S)Nc2c(Cl)cccc2Cl)cc1` the inhibition was -0.4%. `COc1ccc(-c2cc(C(F)(F)F)n3ncc(C(=O)NCc4ccco4)c3n2)cc1` showed an inhibition of 32.4%. In the case of `N#Cc1c(N(CCO)CCO)nc(N)c2c(N)nc3c(c12)CC(=O)N3CC1CCCO1` (stereo not given), the inhibition is reported as 26%. `COc1ccc2c(c1)CC/C(=C\C=C\c1ccccc1)C2=O` showed an inhibition of 31.7%. In the case of `O=C1C=C(NCc2ccccc2)c2ccccc2C1=O`, the inhibition is reported as 102% (active). Work on `COc1ccc(N(C)C(=O)Nc2ccc3nsnc3c2)cc1` yielded an inhibition of 7.7%. In the case of `N#Cc1sc2nc(-c3ccccc3)cc(-c3ccco3)c2c1N`, the inhibition is reported as 96.1% (active). In the case of `COc1ccccc1CCNC(=O)CSc1ccc(-c2ccco2)nn1`, the inhibition is reported as 19%. For `Cc1ccc(Nc2nc(=O)c3cc([N+](=O)[O-])ccc3s2)cc1`, the inhibition was 24.2%. For `Cc1cc(/C=C2\SC(=S)NC2=O)c(C)[nH]1`, the inhibition was 65.4% (active). In the case of `Cc1ccc(-c2[nH]ncc2/C=N/n2c(C)nc3ccccc3c2=O)cc1`, the inhibition is reported as 66.8% (active). In the case of `Oc1ccc(/C=N/Nc2cc(N3CCCC3)nc(N3CCCC3)n2)cc1O`, the inhibition is reported as 102% (active). For `COc1ccc2c(c1)C(C)=CC(C)(C)N2C(=O)Nc1ccccc1`, the inhibition was 38.7%. For `FC(F)(F)c1ccccc1NC(=S)Nc1cccc2cnccc12`, the inhibition was 18.9%. With `Cn1cc2ccc(N)cc2n1` the inhibition was -18.5%. `O=C1NC(=O)c2cc(NC(=O)C3CCCCC3)ccc21` gave an inhibition of 8.7%. `COCCNC(=O)CCC1CCN(Cc2ccc(-c3ccccc3)cc2)CC1` gave an inhibition of -1.3%. `O=C(/C=C/c1ccco1)Nc1cccc2cccnc12` showed an inhibition of 6.6%. Work on `Cc1oc(-c2ccc(F)cc2)cc1-c1nn2c(-c3ccoc3C)nnc2s1` yielded an inhibition of 22.7%. `COc1cc2c(cc1OC)C(C)=NC1(CCCCC1)C2` gave an inhibition of -0.1%. `CCCCN1Cc2c(nc3cc(-c4ccco4)[nH]n3c2=O)C1=O` showed an inhibition of 4.3%. `Cc1[nH][nH]c(=O)c1C(c1c(C)[nH][nH]c1=O)c1cn(C)c2ccccc12` was tested, and the inhibition was 102% (active). In the case of `Cc1ccc2[nH]c3c(c2c1)CN(C(=O)CN1CCN(c2cccc(C)c2C)CC1)CC3`, the inhibition is reported as 41.7%. With `Nc1ccc(N(CCO)CCO)cc1` the inhibition was 38.6%. For `CC(=O)OCCNc1cc(SCc2ccco2)c2nonc2c1[N+](=O)[O-]`, the inhibition was 87.5% (active). Compound `CCC(NC(=O)Nc1ccc(O)cc1)(C(F)(F)F)C(F)(F)F` has an inhibition of -10.3%. `Cc1oc2c(c(C)cc3oc(=O)c(CC(=O)NCC(=O)NCC(=O)NCC(C)O)c(C)c32)c1C` (stereo not given) was tested, and the inhibition was -15.6%. In the case of `CC(=O)Nc1ccc(S(=O)(=O)Nc2cccn(Cc3ccc(C)cc3)c2=O)cc1`, the inhibition is reported as 1.7%. In the case of `Cc1cc(=O)[nH]c(SCC(=O)c2ccc(O)c(O)c2)n1`, the inhibition is reported as 55.2% (active). `O=c1c(-c2ccccc2)coc2c(CN3CCCC3)c(O)ccc12` gave an inhibition of -8%. Work on `CCOc1ccc(/C=N/NC(=O)c2cc(-c3ccco3)nc3ccccc23)cc1` yielded an inhibition of -1.6%. Work on `COc1ccc(C(=O)N2CCC(O)(c3ccc(F)cc3)CC2)cc1OC` yielded an inhibition of -18.3%. `CC(=O)C1=C(O)C=C(c2ccco2)CC1c1ccco1` (stereo not given) showed an inhibition of 28.1%. Compound `Cc1ccc(C2C(C#N)=C(N)N(c3cccnc3)C3=C2C(=O)CCC3)s1` (stereo not given) has an inhibition of 16.8%. For `Cc1ccc(-n2nc3ccc(N)cc3n2)c(C)c1`, the inhibition was 39.7%. In the case of `Nc1nnc(CC(=O)N/N=C/c2cc([N+](=O)[O-])cc(Br)c2O)s1`, the inhibition is reported as 102% (active). Compound `CSc1ccc(-c2cc(=O)c3ccccc3o2)cc1` has an inhibition of -11%. With `CSCC[C@H](NC(=O)Cc1c(C)c2c(cc(C)c3c(C)c(C)oc32)oc1=O)C(=O)O` the inhibition was 19.6%. `Cn1c(=O)cc(C(=O)N/N=C/c2ccc(Cl)cc2)[nH]c1=O` showed an inhibition of -20.2%. Compound `Cc1ccc(C)c(S(=O)(=O)C(C#N)c2nc3ccccc3nc2N2CCOCC2)c1` (stereo not given) has an inhibition of 9.2%. With `CCOC(=O)N1CCN(C2=C(NS(=O)(=O)c3ccc(C)cc3)C(=O)c3ccccc3C2=O)CC1` the inhibition was 85.2% (active). `COc1ccc2oc(=O)c(C(=O)NCc3ccco3)cc2c1` was tested, and the inhibition was -14.1%. Compound `O=C(COC(=O)c1cc(-c2cccs2)nc2ccccc12)NCc1ccco1` has an inhibition of 7.3%. For `O=C1N/C(=N/N=C/c2ccccc2O)SC1Cc1ccc(F)cc1` (stereo not given), the inhibition was 7.4%. `COc1ccc(S(=O)(=O)/N=C2/NC(=O)/C(=C\c3ccco3)S2)cc1` gave an inhibition of 40.6%. `O=c1c2ccccc2oc2cc(NCCCN3CCOCC3)ccc12` showed an inhibition of -1.4%. With `CSc1nnc(SCc2nc3sc(C(=O)O)c(C)c3c(=O)[nH]2)s1` the inhibition was 89.8% (active). `Cn1c(=O)c2cc(NCc3ccccc3)nnc2n(C)c1=O` gave an inhibition of 12.8%. In the case of `O=C(O)CN1C(=O)/C(=C\c2cc([N+](=O)[O-])ccc2OCc2ccccc2Cl)SC1=S`, the inhibition is reported as 63% (active). For `C=CCc1cccc(/C=N/NC(=O)CNc2cccc3ccccc23)c1O`, the inhibition was 25.1%. `O=C1N=c2ccccc2=C1c1sc(Nc2ccc(O)cc2)nc1O` was tested, and the inhibition was 93.5% (active). Work on `COc1ccc(CN2C(=O)Cc3c2nc(N)c2c(N)nc(N4CCOCC4)c(C#N)c32)cc1` yielded an inhibition of 11%. Work on `O=[N+]([O-])c1c(NCCO)cc(N2CCCCCC2)c2nonc12` yielded an inhibition of 6%. `CCOC(=O)C1=C(N)n2c(s/c(=C/c3ccco3)c2=O)=C(C(=O)OC)C1c1ccco1` (stereo not given) was tested, and the inhibition was 34%.
